Test results published in PubChem BioAssay.
Results filed as inconclusive are left out. The source made the active and inactive calls.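 How the source made its calls, unless noted: active means efflux inhibition above 0.42, the validation set average plus 4 SD; inconclusive means no clear call, values can overlap the other calls; inactive means the rest.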

Key:
[1] = yeast TOR pathway RPL19A-GFP modulators, primary screen, cell-based, S. cerevisiae, multiplex flow cytometry (AID 1862; in the data active means percent of DMSO control GFP below about 86%;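 further: lower values mimic rapamycin by blocking the RPL19A rise seen in DMSO cells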); conditions: S. cerevisiae RPL19A-GFP strain, flow cytometry fluorescence, 3 h; at 10 µM; stronger effect = lower value
[2] = modulators of MEP2-GFP levels in yeast, primary screen, S. cerevisiae, multiplex flow cytometry (AID 1867;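 active means GFP response, as percent of the DMSO control, above the screen-wide mean plus 3 SD, about 139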;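 further: median GFP channel fluorescence of barcode-gated MEP2-GFP cells measured by flow cytometry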); conditions: S. cerevisiae MEP2-GFP strain, 3 h, at 10 µM, stronger effect = higher value, 100% means same as DMSO wells
[3] = modulators of CIT2-GFP expression in yeast, primary screen, S. cerevisiae, GFP fusion, multiplex flow cytometry (AID 1870;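 active means percent response above a set limit, the screen-wide mean plus 3 SD, cut at about 130% in these data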;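 further: barcoded CIT2-GFP strain pooled with four other GFP strains with rapamycin as positive control; median GFP fluorescence per well over plate mean of DMSO wells so 100% = DMSO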); conditions: 3 h, at 10 µM, stronger effect = higher value
[4] = modulators of LAP4-GFP expression in yeast, primary screen, S. cerevisiae, multiplex flow cytometry (AID 1873;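 active means GFP signal, as percent of the solvent control, above the screen mean plus 3 SD, about 149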); conditions: 3 h, at 10 µM, stronger effect = higher value
[5] = modulators of AGP1-GFP expression in yeast TOR pathway, primary screen, cell-based, multiplex flow cytometry, S. cerevisiae (AID 1887;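 active means GFP signal above the screen-wide mean plus 3 SD, that is over about 124.5% of the solvent control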;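 further: AGP1-GFP fusion strain of S. cerevisiae within a five-strain barcoded multiplex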); conditions: 3 h, at 10 µM, stronger effect = higher value
[6] = inhibitors of CD8+ T cell-vesicle binding, pilot screen, LFA-1/ICAM-1 modulator project, MLPCN validation set, flow cytometry (AID 2523;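 active means response below a set limit, under 55% cells CD8-positive and vesicle-bound, and CD8 cells' 90th-percentile brightness under 279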;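 on vesicle binding response: mean PE anti-B7-1 fluorescence of CD8+ cells relative to row control; 100% = QL9-loaded vesicles with DMSO vehicle in the same plate row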); conditions: 2C mouse CD8+ T cells, at 7 µM, stronger effect = lower value; double positive events: measured here: CD8+/vesicle+ event percentage
[7] = biological target: Integrin beta-1 (Homo sapiens) + Integrin alpha-4 (Homo sapiens) (UniProt P13612+P05556); test: inhibition of HUTS-21 binding to VLA-4, pilot screen, VLA-4 allosteric modulator project, U937 cells, HUTS-21 mAb, flow cytometry, validation set (AID 2674;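 active means inhibition above 50%, about 3 SD of the validation set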;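 further: antibody binding induced by the VLA-4 ligand LDV present at three times its Kd; 0% = LDV ligand with antibody and no compound and 100% = antibody without LDV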); conditions: HUTS-21 LIBS mAb binding, at 6.7 µM, stronger effect = higher value, binding induced by LDV ligand
[8] = superoxide lowering in aged yeast cells, pilot screen, validation compound set (AID 2706;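 active means superoxide response below 65% of plate, a cut near 3 SD across the whole screen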;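 further: yeast exposed to compound for one week at 30 degrees C before staining; 100% = mean of all compound wells on the same plate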); conditions: S. cerevisiae aging, superoxide DHE fluorescence; at 10 µM; stronger effect = lower value
[9] = biological target: Beta-adrenergic receptor kinase 1 (Homo sapiens) (UniProt P25098); test: GRK2 binders displacing RNA aptamer, biochemical, validation, human GRK2, bead flow cytometry (AID 488806;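 active means aptamer binding inhibition above 30%, about 3 SD of noise from non-fluorescent compounds; inactive means inhibition at or below 30%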); conditions: bead-bound GRK2, FAM-aptamer displacement, at 10 µM, stronger effect = higher value
[10] = biological target: Beta-2 adrenergic receptor (Homo sapiens) (UniProt P07550); test: beta2AR agonists driving receptor internalization, pilot screen, cell-based, FAP fluorogen, flow cytometry, validation set (AID 504459;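 active means percent response above 42, roughly 3 SD of non-fluorescent test compounds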;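 further: agonist-driven loss of surface beta2AR via internalization measured by FAP dye flow cytometry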); conditions: Am2.2-beta2AR cells, FAP surface receptor flow cytometry; at 10 µM; stronger effect = higher value
[11] = biological target: AP-2 complex subunit beta (Homo sapiens) (UniProt P63010); test: inhibitors of arrestin peptide binding to AP2, pilot screen, biochemical, validation set, GST-AP2 beads, flow cytometry (AID 504541;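 active means inhibition above 54%, about 3 SD of non-fluorescent compounds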;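 further: AP2 carries R879A mutation and is captured from E. coli lysate; bead-bound FITC arrestin peptide fluorescence measuring arrestin peptide binding to AP2; 0% = DMSO wells and 100% = excess unlabeled arrestin peptide control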); conditions: FITC arrestin peptide, at 10 µM, stronger effect = higher value, AP2 beta2 appendage fragment, R879A mutant
[12] = yeast V-ATPase proton transport modulators, S. cerevisiae, pHLuorin, HTS validation (AID 504600; in the data active means response above about 15%;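 further: plate controls were DMSO for no effect and reference compound for full effect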); conditions: S. cerevisiae pHLuorin cytosolic pH, at 10 µM, stronger effect = higher value
[13] = tested on: anti-desmoglein-3 scFv antibody binding to human DSG3; test: inhibitors of anti-DSG3 scFv binding to DSG3, pilot screen, biochemical, validation compound set, bead-based, flow cytometry (AID 588368;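 active means binding below the plate cutoff, the plate median minus 3 SD, with a reading above zero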;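 further: signal is the median channel fluorescence of bead-bound GFP antibody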); conditions: Protein G beads, DSG3-Fc, scFv-GFP binding, at 10 µM, stronger effect = lower value
[14] = inhibitors of fungal efflux pumps CDR1, CDR2, MDR1, pilot screen, validation compound set, multiplex, phenotypic (AID 588506);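 further: Nile Red retained in cells so higher fluorescence means more efflux inhibition; 0 = negative control wells and 1 = enniatin B 25 µM full block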; conditions: S. cerevisiae pump-expressing triplex, Nile Red efflux flow cytometry; at 10 µM; stronger effect = higher value; the pumps come from Candida albicans
[15] = biological target: ATP-binding cassette sub-family B member 6 (Homo sapiens) (UniProt Q9NP58); test: ABCB6 transporter inhibitors, pilot screen, K562-ABCB6 cells, flow cytometry, validation set (AID 588550;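 active means inhibition above the screen-wide mean plus 3 SD, about 51%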;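 further: 0% = DMSO wells and 100% = benzethonium chloride 70 µM positive control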); conditions: K562-ABCB6 porphyrin accumulation, 1 h, at 10 µM, stronger effect = higher value
[16] = promoters of myeloid differentiation in arrested cells, primary screen, cell-based, GFP/MAC1 double positive, flow cytometry, validation set (AID 588685;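 active means differentiation response of at least 50%, scaled between solvent and reference control, from cells with both markers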;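 further: compound exposure lasts four days before antibody staining and flow analysis; 0% = DMSO wells and 100% = 5 µM fulvestrant positive control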); conditions: ER-HoxA9 marrow cells, stronger effect = higher value, normalized: vehicle 0, fulvestrant 100

Sequence of Beta-adrenergic receptor kinase 1 (Homo sapiens) (P25098 whole entry, looked up): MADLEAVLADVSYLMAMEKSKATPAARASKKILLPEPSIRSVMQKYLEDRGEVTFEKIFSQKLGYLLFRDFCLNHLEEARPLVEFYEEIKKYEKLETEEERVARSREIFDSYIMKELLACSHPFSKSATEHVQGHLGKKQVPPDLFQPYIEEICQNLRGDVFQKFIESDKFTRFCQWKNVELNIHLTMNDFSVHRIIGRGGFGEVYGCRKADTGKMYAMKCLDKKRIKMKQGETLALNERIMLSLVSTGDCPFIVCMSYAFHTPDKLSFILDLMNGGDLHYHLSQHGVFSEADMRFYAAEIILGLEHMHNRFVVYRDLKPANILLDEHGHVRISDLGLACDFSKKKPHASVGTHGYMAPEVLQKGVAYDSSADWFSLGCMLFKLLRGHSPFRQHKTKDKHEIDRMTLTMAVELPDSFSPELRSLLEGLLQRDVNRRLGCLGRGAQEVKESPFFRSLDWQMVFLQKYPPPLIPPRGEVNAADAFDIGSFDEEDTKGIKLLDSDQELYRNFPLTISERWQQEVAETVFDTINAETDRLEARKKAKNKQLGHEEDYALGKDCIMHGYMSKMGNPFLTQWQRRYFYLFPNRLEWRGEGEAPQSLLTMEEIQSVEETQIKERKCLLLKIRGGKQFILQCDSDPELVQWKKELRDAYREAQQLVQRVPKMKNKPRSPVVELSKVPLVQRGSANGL
Sequence of Integrin beta-1 (Homo sapiens) + Integrin alpha-4 (Homo sapiens) (P05556 whole entry, looked up): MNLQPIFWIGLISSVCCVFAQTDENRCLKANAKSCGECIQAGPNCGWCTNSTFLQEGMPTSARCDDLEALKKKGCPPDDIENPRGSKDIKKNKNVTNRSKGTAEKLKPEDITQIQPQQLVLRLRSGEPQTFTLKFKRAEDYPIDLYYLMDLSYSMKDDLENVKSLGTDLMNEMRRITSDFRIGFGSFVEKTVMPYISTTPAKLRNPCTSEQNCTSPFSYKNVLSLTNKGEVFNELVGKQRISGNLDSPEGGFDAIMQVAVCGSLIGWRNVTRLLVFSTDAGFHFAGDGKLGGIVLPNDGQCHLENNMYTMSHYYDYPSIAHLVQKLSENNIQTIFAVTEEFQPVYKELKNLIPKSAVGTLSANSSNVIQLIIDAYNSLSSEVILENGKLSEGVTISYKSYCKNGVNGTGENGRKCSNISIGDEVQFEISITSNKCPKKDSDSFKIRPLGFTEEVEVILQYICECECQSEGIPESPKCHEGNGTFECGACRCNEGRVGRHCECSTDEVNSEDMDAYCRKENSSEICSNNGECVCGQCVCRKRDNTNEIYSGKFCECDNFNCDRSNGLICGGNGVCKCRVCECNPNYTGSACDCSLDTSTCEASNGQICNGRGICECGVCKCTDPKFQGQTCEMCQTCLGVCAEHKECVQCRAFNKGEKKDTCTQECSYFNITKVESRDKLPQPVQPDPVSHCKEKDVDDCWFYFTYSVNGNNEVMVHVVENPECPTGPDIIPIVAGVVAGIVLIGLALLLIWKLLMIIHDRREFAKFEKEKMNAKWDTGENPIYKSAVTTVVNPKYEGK
Sequence of Integrin beta-1 (Homo sapiens) + Integrin alpha-4 (Homo sapiens) (P13612 whole entry, looked up): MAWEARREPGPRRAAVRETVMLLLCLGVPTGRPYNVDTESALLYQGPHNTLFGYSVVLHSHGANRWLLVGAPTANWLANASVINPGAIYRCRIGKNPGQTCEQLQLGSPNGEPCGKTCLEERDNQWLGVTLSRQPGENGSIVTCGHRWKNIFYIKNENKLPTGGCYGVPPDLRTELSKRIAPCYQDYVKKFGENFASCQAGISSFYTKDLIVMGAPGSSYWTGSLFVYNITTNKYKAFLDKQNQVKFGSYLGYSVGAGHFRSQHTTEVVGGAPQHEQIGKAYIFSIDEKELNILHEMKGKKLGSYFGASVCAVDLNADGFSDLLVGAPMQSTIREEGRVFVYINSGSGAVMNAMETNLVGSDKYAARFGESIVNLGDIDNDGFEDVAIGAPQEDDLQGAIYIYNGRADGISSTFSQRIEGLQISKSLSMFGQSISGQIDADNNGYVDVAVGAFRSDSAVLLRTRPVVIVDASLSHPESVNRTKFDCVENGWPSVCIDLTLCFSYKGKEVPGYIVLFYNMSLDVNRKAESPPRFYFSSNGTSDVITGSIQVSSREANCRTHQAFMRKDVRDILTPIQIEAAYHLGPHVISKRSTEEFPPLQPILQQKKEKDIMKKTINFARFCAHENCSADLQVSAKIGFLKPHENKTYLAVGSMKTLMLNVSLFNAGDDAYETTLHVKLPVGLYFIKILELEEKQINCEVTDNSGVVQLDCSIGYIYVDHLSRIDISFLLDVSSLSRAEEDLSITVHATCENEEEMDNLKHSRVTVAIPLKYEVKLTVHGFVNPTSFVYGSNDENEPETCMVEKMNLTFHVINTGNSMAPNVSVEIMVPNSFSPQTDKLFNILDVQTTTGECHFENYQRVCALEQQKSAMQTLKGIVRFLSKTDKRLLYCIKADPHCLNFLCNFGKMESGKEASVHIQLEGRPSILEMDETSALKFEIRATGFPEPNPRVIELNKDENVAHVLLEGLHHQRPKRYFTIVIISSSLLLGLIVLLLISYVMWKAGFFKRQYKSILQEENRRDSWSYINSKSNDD
Sequence of ATP-binding cassette sub-family B member 6 (Homo sapiens) (Q9NP58 whole entry, looked up): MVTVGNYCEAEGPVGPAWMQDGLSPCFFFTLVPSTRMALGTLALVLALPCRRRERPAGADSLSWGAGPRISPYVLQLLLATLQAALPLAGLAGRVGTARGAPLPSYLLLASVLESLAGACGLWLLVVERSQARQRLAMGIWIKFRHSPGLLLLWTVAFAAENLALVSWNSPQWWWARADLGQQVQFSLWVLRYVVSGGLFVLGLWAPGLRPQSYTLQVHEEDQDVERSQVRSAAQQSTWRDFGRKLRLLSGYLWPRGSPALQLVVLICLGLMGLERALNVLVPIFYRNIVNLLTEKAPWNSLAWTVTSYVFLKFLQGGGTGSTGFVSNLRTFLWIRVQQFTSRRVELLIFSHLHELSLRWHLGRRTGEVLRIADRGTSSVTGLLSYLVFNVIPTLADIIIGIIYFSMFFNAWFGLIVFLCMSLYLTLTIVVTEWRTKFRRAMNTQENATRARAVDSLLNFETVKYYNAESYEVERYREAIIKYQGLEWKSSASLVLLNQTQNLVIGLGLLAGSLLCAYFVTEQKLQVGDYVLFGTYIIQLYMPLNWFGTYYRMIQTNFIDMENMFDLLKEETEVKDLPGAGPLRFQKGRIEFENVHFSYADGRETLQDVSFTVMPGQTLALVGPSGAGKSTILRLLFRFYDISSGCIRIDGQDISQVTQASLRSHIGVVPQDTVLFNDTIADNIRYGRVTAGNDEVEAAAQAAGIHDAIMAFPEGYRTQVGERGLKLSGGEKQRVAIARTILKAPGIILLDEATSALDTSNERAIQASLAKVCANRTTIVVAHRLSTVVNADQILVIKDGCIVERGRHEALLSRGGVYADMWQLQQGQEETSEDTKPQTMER
Sequence of AP-2 complex subunit beta (Homo sapiens) (P63010 whole entry, looked up, the tested form may be a part, one chain of several): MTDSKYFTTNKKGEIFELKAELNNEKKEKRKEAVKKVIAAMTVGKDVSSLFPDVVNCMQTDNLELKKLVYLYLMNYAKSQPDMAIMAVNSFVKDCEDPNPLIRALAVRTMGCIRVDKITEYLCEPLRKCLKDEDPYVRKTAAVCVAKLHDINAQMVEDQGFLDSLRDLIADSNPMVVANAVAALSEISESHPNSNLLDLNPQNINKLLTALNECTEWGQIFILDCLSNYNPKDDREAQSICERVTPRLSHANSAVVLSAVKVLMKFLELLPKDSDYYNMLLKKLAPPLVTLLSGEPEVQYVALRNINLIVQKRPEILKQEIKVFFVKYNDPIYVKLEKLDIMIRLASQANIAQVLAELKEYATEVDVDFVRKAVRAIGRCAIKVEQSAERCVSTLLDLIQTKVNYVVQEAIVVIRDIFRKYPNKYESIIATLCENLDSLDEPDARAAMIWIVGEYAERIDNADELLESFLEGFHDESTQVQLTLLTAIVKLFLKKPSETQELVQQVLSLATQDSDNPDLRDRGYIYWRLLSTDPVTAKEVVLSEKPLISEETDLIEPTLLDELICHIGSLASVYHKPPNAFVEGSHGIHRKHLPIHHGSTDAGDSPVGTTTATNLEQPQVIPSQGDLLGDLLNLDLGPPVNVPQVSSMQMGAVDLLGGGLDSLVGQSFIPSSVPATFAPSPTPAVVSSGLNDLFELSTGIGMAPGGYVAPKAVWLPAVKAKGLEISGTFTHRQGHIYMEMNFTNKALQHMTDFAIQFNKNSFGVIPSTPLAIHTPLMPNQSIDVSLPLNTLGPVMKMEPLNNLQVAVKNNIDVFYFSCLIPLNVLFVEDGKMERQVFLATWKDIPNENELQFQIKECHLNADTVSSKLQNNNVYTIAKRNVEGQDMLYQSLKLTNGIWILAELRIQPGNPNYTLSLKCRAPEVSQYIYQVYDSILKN
Sequence of Beta-2 adrenergic receptor (Homo sapiens) (P07550 whole entry, looked up): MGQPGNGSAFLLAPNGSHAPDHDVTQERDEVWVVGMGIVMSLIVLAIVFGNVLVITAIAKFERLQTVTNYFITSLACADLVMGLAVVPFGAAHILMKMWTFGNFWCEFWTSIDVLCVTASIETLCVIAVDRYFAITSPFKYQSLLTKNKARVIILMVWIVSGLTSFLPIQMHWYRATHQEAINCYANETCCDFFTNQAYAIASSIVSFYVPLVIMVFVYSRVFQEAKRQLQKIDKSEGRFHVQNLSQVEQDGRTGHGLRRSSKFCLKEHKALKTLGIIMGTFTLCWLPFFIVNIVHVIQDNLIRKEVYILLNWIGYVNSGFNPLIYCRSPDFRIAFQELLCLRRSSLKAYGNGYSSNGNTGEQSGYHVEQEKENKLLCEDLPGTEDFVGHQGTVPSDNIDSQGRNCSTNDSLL

O=Cc1ccc(OC(=O)c2cccnc2)cc1
percent of DMSO control GFP [1]: 101% (inactive) | GFP response vs DMSO [2]: 91.9% (inactive) | percent response of DMSO control [3]: 107% (inactive) | GFP response vs DMSO [4]: 78.6% (inactive) | GFP response, % of DMSO [5]: 99.5% (inactive) | double positive events [6]: 58.7% | vesicle binding response [6]: 209% (inactive) | inhibition [7]: 2.3% (inactive) | superoxide response (% of plate) [8]: 98.5% (inactive) | aptamer binding inhibition [9]: 1% (inactive) | response [10]: -10.5% (inactive) | inhibition [11]: -1.7% (inactive) | response [12]: 1.76% (inactive) | binding (% of control) [13]: 93% (inactive) | efflux inhibition (fraction of control) [14]: 0.05 (inactive) | inhibition [15]: 4% (inactive) | differentiation response [16]: 16.8% (inactive)

COc1cc2c(cc1OC)/C(=C/c1ccc(Cl)cc1)C(=O)OC2
percent of DMSO control GFP [1]: 87.8% (inactive) | GFP response vs DMSO [2]: 108% (inactive) | percent response of DMSO control [3]: 95.2% (inactive) | GFP response vs DMSO [4]: 83.1% (inactive) | GFP response, % of DMSO [5]: 85.7% (inactive) | double positive events [6]: 63.9% | vesicle binding response [6]: 155% (inactive) | inhibition [7]: -7.12% (inactive) | superoxide response (% of plate) [8]: 95.8% (inactive) | aptamer binding inhibition [9]: 4% (inactive) | response [10]: -8.94% (inactive) | inhibition [11]: 10.1% (inactive) | response [12]: -2.13% (inactive) | binding (% of control) [13]: 104% (inactive) | efflux inhibition (fraction of control) [14]: 0.3 (inactive) | inhibition [15]: 1% (inactive) | differentiation response [16]: -2.46% (inactive)

CCC(C)NCCOc1ccc(C(C)(C)c2ccccc2)cc1 (stereo not drawn)
percent of DMSO control GFP [1]: 107% (inactive) | GFP response vs DMSO [2]: 99.3% (inactive) | percent response of DMSO control [3]: 104% (inactive) | GFP response vs DMSO [4]: 94% (inactive) | GFP response, % of DMSO [5]: 103% (inactive) | double positive events [6]: 61.9% | vesicle binding response [6]: 181% (inactive) | inhibition [7]: -5.64% (inactive) | superoxide response (% of plate) [8]: 97.5% (inactive) | aptamer binding inhibition [9]: -5% (inactive) | response [10]: 17.1% (inactive) | inhibition [11]: -12.2% (inactive) | response [12]: -2.14% (inactive) | binding (% of control) [13]: 106% (inactive) | efflux inhibition (fraction of control) [14]: -0.01 (inactive) | inhibition [15]: -5% (inactive) | differentiation response [16]: 9.04% (inactive)

O=C1[C@@H]2[C@H](Cc3ccc(O)cc3)N[C@]3(C(=O)Nc4ccccc43)[C@@H]2C(=O)N1c1ccc(F)cc1
percent of DMSO control GFP [1]: 106% (inactive) | GFP response vs DMSO [2]: 103% (inactive) | percent response of DMSO control [3]: 100% (inactive) | GFP response vs DMSO [4]: 90.1% (inactive) | GFP response, % of DMSO [5]: 91.9% (inactive) | double positive events [6]: 61.1% | vesicle binding response [6]: 1070% (inactive) | inhibition [7]: 14.1% (inactive) | superoxide response (% of plate) [8]: 90% (inactive) | aptamer binding inhibition [9]: 2% (inactive) | response [10]: -3.4% (inactive) | inhibition [11]: 3.35% (inactive) | response [12]: -0.08% (inactive) | binding (% of control) [13]: 92.2% (inactive) | efflux inhibition (fraction of control) [14]: 0.3 (inactive) | inhibition [15]: 0% (inactive) | differentiation response [16]: 6.11% (inactive)

C[C@@H]1C[C@H]2[C@@H]3C[C@H](F)C4=CC(=O)C=C[C@]4(C)[C@@]3(F)[C@@H](O)C[C@]2(C)[C@@]1(O)C(=O)COC(=O)C(C)(C)C
percent of DMSO control GFP [1]: 101% (inactive) | GFP response vs DMSO [2]: 105% (inactive) | percent response of DMSO control [3]: 99.3% (inactive) | GFP response vs DMSO [4]: 98.7% (inactive) | GFP response, % of DMSO [5]: 99.2% (inactive) | double positive events [6]: 58.5% | vesicle binding response [6]: 142% (inactive) | inhibition [7]: 6.85% (inactive) | superoxide response (% of plate) [8]: 104% (inactive) | aptamer binding inhibition [9]: 3% (inactive) | response [10]: -5.56% (inactive) | inhibition [11]: 19.2% (inactive) | response [12]: 0.5% (inactive) | binding (% of control) [13]: 100% (inactive) | efflux inhibition (fraction of control) [14]: 0.14 (inactive) | inhibition [15]: 4% (inactive) | differentiation response [16]: -4.16% (inactive)

COc1cc(C(=S)N(C)C)ccc1O
percent of DMSO control GFP [1]: 107% (inactive) | GFP response vs DMSO [2]: 104% (inactive) | percent response of DMSO control [3]: 113% (inactive) | GFP response vs DMSO [4]: 92.6% (inactive) | GFP response, % of DMSO [5]: 116% (inactive) | double positive events [6]: 62.6% | vesicle binding response [6]: 115% (inactive) | inhibition [7]: -11.8% (inactive) | superoxide response (% of plate) [8]: 92.7% (inactive) | aptamer binding inhibition [9]: -1% (inactive) | response [10]: 8.54% (inactive) | inhibition [11]: -1.41% (inactive) | response [12]: 3.06% (inactive) | binding (% of control) [13]: 101% (inactive) | efflux inhibition (fraction of control) [14]: -0.005 (inactive) | inhibition [15]: -8% (inactive) | differentiation response [16]: 15.9% (inactive)

COc1ccc(C2C(C#N)=C(N)Oc3cc(C)[nH]c(=O)c32)c(OC)c1OC (stereo not drawn)
percent of DMSO control GFP [1]: 88.2% (inactive) | GFP response vs DMSO [2]: 117% (inactive) | percent response of DMSO control [3]: 92.6% (inactive) | GFP response vs DMSO [4]: 78.1% (inactive) | GFP response, % of DMSO [5]: 97% (inactive) | double positive events [6]: 63.8% | vesicle binding response [6]: 168% (inactive) | inhibition [7]: 14.2% (inactive) | superoxide response (% of plate) [8]: 97.7% (inactive) | aptamer binding inhibition [9]: 4% (inactive) | response [10]: -4.98% (inactive) | inhibition [11]: -3.85% (inactive) | response [12]: -1.92% (inactive) | binding (% of control) [13]: 109% (inactive) | efflux inhibition (fraction of control) [14]: 0.16 (inactive) | inhibition [15]: 10% (inactive) | differentiation response [16]: 0% (inactive)

CCc1nc(N)nc(N)c1-c1ccc(Cl)cc1
percent of DMSO control GFP [1]: 92.2% (inactive) | GFP response vs DMSO [2]: 112% (inactive) | percent response of DMSO control [3]: 102% (inactive) | GFP response vs DMSO [4]: 70.4% (inactive) | GFP response, % of DMSO [5]: 101% (inactive) | double positive events [6]: 65.6% | vesicle binding response [6]: 209% (inactive) | inhibition [7]: 5.49% (inactive) | superoxide response (% of plate) [8]: 87.5% (inactive) | aptamer binding inhibition [9]: 0% (inactive) | response [10]: -2.3% (inactive) | inhibition [11]: 1.62% (inactive) | response [12]: 1.08% (inactive) | binding (% of control) [13]: 137% (inactive) | efflux inhibition (fraction of control) [14]: 0.23 (inactive) | inhibition [15]: 10% (inactive) | differentiation response [16]: -3.28% (inactive)

O=C(O)c1cccnc1Nc1cccc(C(F)(F)F)c1
percent of DMSO control GFP [1]: 95.9% (inactive) | GFP response vs DMSO [2]: 130% (inactive) | percent response of DMSO control [3]: 110% (inactive) | GFP response vs DMSO [4]: 83.6% (inactive) | GFP response, % of DMSO [5]: 93.3% (inactive) | double positive events [6]: 63.3% | vesicle binding response [6]: 214% (inactive) | inhibition [7]: 7.43% (inactive) | superoxide response (% of plate) [8]: 98.6% (inactive) | aptamer binding inhibition [9]: 6% (inactive) | response [10]: 6.98% (inactive) | inhibition [11]: 47.1% (inactive) | response [12]: -7.29% (inactive) | binding (% of control) [13]: 102% (inactive) | efflux inhibition (fraction of control) [14]: 0.48 (active) | inhibition [15]: 15% (inactive) | differentiation response [16]: 7.37% (inactive)
